Assay results from PubChem BioAssay (NCI).
The panel holds about 83,000 compounds, 20% with a hit somewhere; the sample as a whole holds those more often.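 Growth was measured after 48 h exposure to one concentration of compound in 96-well plates. Values under 10 count as active.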 The source made the active and inactive calls.

Experiments:
Assay in all cases: NCI-60 one-dose screen, 48 h (100 = growth as untreated, 0 = no growth, -100 = all killed)
Details in all cases: 10 µM unless noted
SR leukemia = tested on: SR leukemia
RPMI-8226 leukemia = tested on: RPMI-8226 leukemia
OVCAR-8 ovarian = tested on: OVCAR-8 ovarian
OVCAR-4 ovarian = tested on: OVCAR-4 ovarian
SK-OV-3 ovarian = tested on: SK-OV-3 ovarian
IGROV1 ovarian = tested on: IGROV1 ovarian
OVCAR-3 ovarian = tested on: OVCAR-3 ovarian
HS 578T breast = tested on: HS 578T breast
NCI/ADR-RES ovarian = tested on: NCI/ADR-RES ovarian
T-47D breast = tested on: T-47D breast
MDA-MB-435 melanoma = tested on: MDA-MB-435 melanoma
SW-620 colon = tested on: SW-620 colon
MCF7 breast = tested on: MCF7 breast
HCT-116 colon = tested on: HCT-116 colon
HCC-2998 colon = tested on: HCC-2998 colon
KM12 colon = tested on: KM12 colon
BT-549 breast = tested on: BT-549 breast
OVCAR-5 ovarian = tested on: OVCAR-5 ovarian

Measured: growth

O=C(Nc1ccc(-n2cc(-c3ccncc3)c(-c3ccc(Cl)c(O)c3)n2)cc1)c1ccc(Cl)c(Cl)c1
active: SR leukemia 5.94% | RPMI-8226 leukemia -25.9% | HS 578T breast -35.1% | KM12 colon 0.115%
inactive: OVCAR-8 ovarian 38.5% | OVCAR-4 ovarian 47.4% | SK-OV-3 ovarian 34.1% | IGROV1 ovarian 67.4% | OVCAR-3 ovarian 61.3% | NCI/ADR-RES ovarian 51.6% | T-47D breast 71.9% | MDA-MB-435 melanoma 43.5% | SW-620 colon 11.2% | MCF7 breast 27.9% | HCT-116 colon 16.8% | HCC-2998 colon 10.1%

c1ccc(C(=NNc2nc3ccccc3o2)c2ccccn2)nc1
inactive: SR leukemia 11% | OVCAR-8 ovarian 18.7% | OVCAR-4 ovarian 21.8% | SK-OV-3 ovarian 13.8% | IGROV1 ovarian 16.3% | OVCAR-3 ovarian 16.5% | HS 578T breast 44.2% | BT-549 breast 18.7% | MDA-MB-435 melanoma 25.2% | SW-620 colon 29.7% | HCC-2998 colon 44.3% | KM12 colon 24.6%
active: RPMI-8226 leukemia 6.05% | NCI/ADR-RES ovarian -3.58% | MCF7 breast 6.93% | HCT-116 colon 4.99%

COc1ccc(Cn2cc3c(c2-c2ccccc2)CCc2cnoc2-3)cc1OC
inactive: SR leukemia 18.4% | OVCAR-8 ovarian 38.9% | OVCAR-5 ovarian 75.6% | OVCAR-4 ovarian 41.5% | IGROV1 ovarian 37.7% | OVCAR-3 ovarian 13.8% | T-47D breast 28.3% | BT-549 breast 45.8% | SW-620 colon 25.2% | MCF7 breast 11.4% | HCT-116 colon 22.8% | HCC-2998 colon 37.4% | KM12 colon 29.2%
active: SK-OV-3 ovarian 8.39% | HS 578T breast 5.72% | NCI/ADR-RES ovarian 6.32% | MDA-MB-435 melanoma -33.9%

CCOC(=O)c1cc(-c2ccc(OC)cc2)[nH]c1NNC(=O)CCOC
inactive: SR leukemia 87.7% | OVCAR-8 ovarian 106% | OVCAR-5 ovarian 100% | OVCAR-4 ovarian 113% | SK-OV-3 ovarian 105% | OVCAR-3 ovarian 82.5% | HS 578T breast 104% | NCI/ADR-RES ovarian 125% | T-47D breast 95.2% | BT-549 breast 91.9% | MDA-MB-435 melanoma 96.9% | SW-620 colon 101% | MCF7 breast 113% | HCT-116 colon 93.8% | HCC-2998 colon 122% | KM12 colon 118%
active: IGROV1 ovarian 2.76%

CCCCCN1CCN(C(CC(=O)c2ccccc2)C(=O)c2ccccc2)CC1 (stereo unspecified)
active: SR leukemia 0.154% | SW-620 colon -100%
inactive: RPMI-8226 leukemia 12.6% | OVCAR-8 ovarian 101% | OVCAR-4 ovarian 107% | SK-OV-3 ovarian 102% | IGROV1 ovarian 57.8% | OVCAR-3 ovarian 55.3% | NCI/ADR-RES ovarian 99% | T-47D breast 101% | BT-549 breast 96.2% | MDA-MB-435 melanoma 95.5% | MCF7 breast 89.6% | HCT-116 colon 77.4% | HCC-2998 colon 106% | KM12 colon 102%

O=C(NCCNCCO)c1cc([N+](=O)[O-])cc([N+](=O)[O-])c1O
inactive: SR leukemia 99.8% | RPMI-8226 leukemia 96.7% | OVCAR-8 ovarian 101% | OVCAR-4 ovarian 108% | SK-OV-3 ovarian 111% | IGROV1 ovarian 107% | OVCAR-3 ovarian 110% | HS 578T breast 109% | NCI/ADR-RES ovarian 107% | BT-549 breast 121% | MDA-MB-435 melanoma 104% | SW-620 colon 103% | MCF7 breast 102% | HCT-116 colon 103% | HCC-2998 colon 101% | KM12 colon 108%

CCOC(=O)C1CCCN1C(=O)C1(NC(C)=O)CCCC1 (stereo unspecified)
inactive: SR leukemia 102% | RPMI-8226 leukemia 95.7% | OVCAR-8 ovarian 103% | OVCAR-4 ovarian 105% | SK-OV-3 ovarian 104% | IGROV1 ovarian 96.8% | OVCAR-3 ovarian 103% | NCI/ADR-RES ovarian 103% | T-47D breast 100% | BT-549 breast 95.5% | MDA-MB-435 melanoma 103% | SW-620 colon 99.6% | MCF7 breast 99.3% | HCT-116 colon 96.4% | HCC-2998 colon 108% | KM12 colon 91.2%

CC(=O)NNC(=O)c1sc(NC(C)=O)nc1C
inactive: SR leukemia 87.4% | RPMI-8226 leukemia 105% | OVCAR-8 ovarian 95.6% | OVCAR-4 ovarian 122% | SK-OV-3 ovarian 92.6% | IGROV1 ovarian 23.4% | OVCAR-3 ovarian 103% | HS 578T breast 74.9% | NCI/ADR-RES ovarian 104% | T-47D breast 76.5% | MDA-MB-435 melanoma 110% | SW-620 colon 96.9% | MCF7 breast 87.4% | HCT-116 colon 90.5% | HCC-2998 colon 73.8% | KM12 colon 105%

O=C(O)CC1Cc2ccccc2C1C(=O)O (stereo unspecified)
active: SR leukemia -8.39%
inactive: RPMI-8226 leukemia 110% | OVCAR-8 ovarian 101% | OVCAR-4 ovarian 113% | SK-OV-3 ovarian 102% | IGROV1 ovarian 110% | OVCAR-3 ovarian 102% | HS 578T breast 104% | NCI/ADR-RES ovarian 99.5% | T-47D breast 101% | MDA-MB-435 melanoma 108% | SW-620 colon 98.4% | MCF7 breast 105% | HCT-116 colon 93.5% | HCC-2998 colon 104% | KM12 colon 96.7%
